Counter-ions that a name gives are not always drawn. ± gives the standard deviation of the averaged measurements.
Key:
Experiment in all cases: cell viability (% of vehicle); higher = less cytotoxic
Conditions in all cases: 10 µM; 72 h
HCI01 = test system: HCI01 (cells of a triple-negative basal-like breast cancer xenograft)
HCI03 = test system: HCI03 (cells of an ER-positive luminal breast cancer xenograft)
HCI09 = test system: HCI09 (cells of a triple-negative luminal androgen receptor type breast cancer xenograft)
HCI11 = test system: HCI11 (cells of an ER-positive luminal breast cancer xenograft)
HCI13 = test system: HCI13 (cells of an ER-positive luminal breast cancer xenograft)
HCI16 = test system: HCI16 (cells of a triple-negative basal-like breast cancer xenograft)
UCD52 = test system: UCD52 (cells of a triple-negative basal-like breast cancer xenograft)
WHIM2 = test system: WHIM2 (cells of a triple-negative basal-like breast cancer xenograft)
WHIM30 = test system: WHIM30 (cells of a triple-negative basal-like breast cancer xenograft)
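Further: PDX cells carrying CMV promoter-driven luciferase, viability read as total photon flux per second by IVIS imaging following D-luciferin, vehicle control 0.1% DMSO.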

| SMILES | cell viability (HCI01) | cell viability (HCI03) | cell viability (HCI09) | cell viability (HCI11) | cell viability (HCI13) | cell viability (HCI16) | cell viability (UCD52) | cell viability (WHIM2) | cell viability (WHIM30) |
| --- | --- | --- | --- | --- | --- | --- | --- | --- | --- |
| O=C(OC1C[N+]2(CCCOc3ccccc3)CCC1CC2)C(O)(c1cccs1)c1cccs1.[Br-] (centres undefined) [Aclidinium Bromide] | 113 ± 14 | 131 | 104 ± 6.3 | 94.2 | 185 ± 6.3 | 93.9 | 79.7 ± 14 | 84.7 ± 7.7 | 106 ± 11 |
| Cc1cccc(C(C)c2cnc[nH]2)c1C.Cl (centres undefined) [Medetomidine HCl] | 108 ± 7.7 | 102 | 93.2 ± 21 | 103 | 100.9 ± 1 | 95.4 | 87.4 ± 2.9 | 89.3 ± 22 | 113 ± 5.8 |
| Cc1cccc(C(C)c2cnc[nH]2)c1C (centres undefined) [Dexmedetomidine] | 129 ± 5.7 | 106 | 90.4 ± 10 | 105 | 103 ± 16 | 148 | 92.7 ± 0.94 | 106 ± 9.5 | 120 ± 5.1 |
| Cl.O=C1CCC2(O)C3Cc4ccc(O)c5c4C2(CCN3CC2CC2)C1O5 (centres undefined) [Naltrexone HCl] | 120 ± 20 | 143 | 108.5 ± 0.5 | 108 | 167 ± 2.8 | 151 | 80.3 ± 20 | 88.9 ± 6 | 92.9 ± 7.2 |
| CN(C)C1C(=O)C(C(N)=O)=C(O)C2(O)C(=O)C3=C(O)c4c(O)cccc4C(C)(O)C3C(O)C12 (centres undefined) [Oxytetracycline (Terramycin)] | 83 ± 9.9 | 126 | 108 ± 23 | 85.3 | 115 ± 6.2 | 122 | 99.8 ± 2.1 | 72.1 ± 17 | 121 ± 4.7 |
| Cc1cccc(C)c1NC(=O)CN1CCCC1=O [Nefiracetam] | 124 ± 21 | 128 | 99.9 ± 6.5 | 91.9 | 149 ± 33 | 113 | 74.9 ± 0.92 | 85.6 ± 9.6 | 165 ± 5.6 |
| CCNCC.O=S(=O)(O)c1cc(O)ccc1O [Ethamsylate] | 162 ± 90 | 124 | 99.4 ± 7 | 98 | 97.8 ± 10 | 126 | 109 ± 13 | 92.2 ± 12 | 103 ± 4.7 |
| NC(Cc1ccc(N(CCCl)CCCl)cc1)C(=O)O (centres undefined) [Melphalan] | 76 ± 14 | 116 | 91.1 ± 6.3 | 107 | 77.7 ± 3.6 | 63.1 | 75.3 ± 11 | 58.5 ± 8.7 | 124 ± 3.2 |
| CN1C2CCC1CC(OC(=O)C(CO)c1ccccc1)C2.CN1C2CCC1CC(OC(=O)C(CO)c1ccccc1)C2.O.O=S(=O)(O)O (centres undefined) [Atropine] | 104 ± 7.5 | 134 | 108 ± 16 | 114 | 95.4 ± 4.6 | 101 | 83.3 ± 5.5 | 91.6 ± 19 | 98.4 ± 7.8 |
| CC12CCC3C(CC=C4CC(O)CCC43C)C1CCC2=O (centres undefined) [Dehydroepiandrosterone (DHEA)] | 124 ± 8.8 | 107 | 87 ± 21 | 112 | 111 ± 12 | 102 | 98.2 ± 9.5 | 93.3 ± 20 | 111 ± 4 |
| CCN(C)C(=O)Oc1cccc(C(C)N(C)C)c1.O=C(O)C(O)C(O)C(=O)O (centres undefined) [Rivastigmine Tartrate] | 115.8 ± 0.12 | 116 | 127 ± 62 | 119 | 133 ± 51 | 151 | 111 ± 15 | 91.8 ± 31 | 131 ± 13 |
| NC(=O)CN1CC(O)CC1=O (centres undefined) [Oxiracetam] | 111 ± 16 | 115 | 98.3 ± 9.9 | 71 | 123 ± 12 | 126 | 117 ± 3.4 | 112 ± 15 | 134 ± 8.7 |
| O=c1[nH]c2ccccc2n1C1CCN(CCCC(c2ccc(F)cc2)c2ccc(F)cc2)CC1 [Pimozide] | 103 ± 21 | 104 | 48.1 ± 31 | 70.4 | 69.39 ± 0.41 | 103 | 86.7 ± 16 | 103 ± 24 | 93.69 ± 0.39 |
| Cl.Cn1c(CCCC(=O)O)nc2cc(N(CCCl)CCCl)ccc21 [Bendamustine HCl] | 98.2 ± 7.3 | 93.5 | 95.2 ± 2.5 | 83.5 | 94.9 ± 12 | 77.4 | 97.9 ± 1.9 | 71.4 ± 9.1 | 92.1 ± 14 |
| N/C(N)=N\N.Cl [Aminoguanidine hydrochloride] | 100 ± 16 | 105 | 95.2 ± 6.9 | 64 | 90 ± 2.4 | 118 | 99.6 ± 9.3 | 95.1 ± 21 | 53.4 ± 6.4 |
| O=C1CCC2(O)C3Cc4ccc(O)c5c4C2(CCN3CC2CC2)C1O5 (centres undefined) [Naltrexone] | 111 ± 8.9 | 121 | 97.4 ± 10 | 103 | 100.1 ± 0.98 | 93.4 | 94.5 ± 12 | 92.4 ± 14 | 130 ± 23 |
| CCN(C)C(=O)Oc1cccc(C(C)N(C)C)c1 (centres undefined) [Rivastigmine] | 107 ± 11 | 112 | 109 ± 4.2 | 106 | 98.3 ± 1.7 | 96.3 | 101 ± 7.6 | 103 ± 16 | 118 ± 9.7 |
| CN1c2ccccc2C(NCCCCCCC(=O)[O-])c2ccc(Cl)cc2S1(=O)=O.[Na+] (centres undefined) [Tianeptine sodium] | 132 ± 22 | 134 | 95.1 ± 10 | 122 | 95.95 ± 0.8 | 120 | 122 ± 4.6 | 85.3 ± 8 | 142.2 ± 0.38 |
| CC(=O)Nc1cc([As](=O)(O)O)ccc1O [Arsonic acid] | 105 ± 4.4 | 144 | 102 ± 22 | 112 | 73.2 ± 4.5 | 105 | 112 ± 25 | 101 ± 23 | 132 ± 15 |
| CNCC(=O)c1ccc(O)c(O)c1.Cl [Adrenalone HCl] | 111 ± 21 | 116 | 104 ± 15 | 107 | 88.5 ± 7.3 | 152 | 99.9 ± 5.5 | 87.8 ± 1.7 | 106 ± 7.2 |

| SMILES | cell viability (HCI01) | cell viability (HCI03) | cell viability (HCI09) | cell viability (HCI11) | cell viability (HCI13) | cell viability (HCI16) | cell viability (UCD52) | cell viability (WHIM2) | cell viability (WHIM30) |
| --- | --- | --- | --- | --- | --- | --- | --- | --- | --- |
| O=C(OC1CC2CCC(C1)[N+]21CCCC1)C(O)(c1ccccc1)c1ccccc1.[Cl-] (centres undefined) [Trospium chloride] | 158 ± 1.6 | 119 | 112 ± 5.4 | 124 | 157 ± 39 | 165 | 101 ± 10 | 110 ± 14 | 121 ± 3.2 |
| CCOC(=O)c1cncn1C(C)c1ccccc1 (centres undefined) [Etomidate] | 114 ± 2.7 | 89.8 | 96.6 ± 3.1 | 90.1 | 103 ± 14 | 77.5 | 88.6 ± 2.2 | 81.8 ± 20 | 117 ± 6.2 |
| CC(NC(C)(C)C)C(=O)c1cccc(Cl)c1.Cl (centres undefined) [Bupropion hydrochloride] | 101 ± 2.5 | 109 | 99.6 ± 20 | 85.6 | 103 ± 1.1 | 113 | 90.5 ± 14 | 104 ± 5.2 | 121 ± 10 |
| COc1ccc(C(CN(C)C)C2(O)CCCCC2)cc1.Cl (centres undefined) [Venlafaxine] | 103 ± 4.2 | 139 | 99.26 ± 0.21 | 103 | 124 ± 11 | 106 | 119 ± 17 | 118 ± 10 | 169 ± 35 |
| C[N+](C)(C)CCCCCCCCCC[N+](C)(C)C.[Br-].[Br-] [Decamethonium Bromide] | 110 ± 4.6 | 120 | 100 ± 6.9 | 102 | 105 ± 1.9 | 105 | 78.9 ± 6.2 | 89.8 ± 8.7 | 101 ± 10 |
| CCC1(c2cccc(O)c2)CCCCN(C)C1.Cl (centres undefined) [Meptazinol HCl] | 69.9 ± 42 | 141 | 98.1 ± 10 | 94 | 111 ± 5 | 112 | 85.7 ± 6 | 91.8 ± 33 | 181.3 ± 0.74 |
| CC(C)NCC(O)c1ccccc1Cl.Cl (centres undefined) [Clorprenaline HCL] | 104 ± 18 | 121 | 73.1 ± 30 | 93.9 | 83.1 ± 11 | 104 | 90.6 ± 16 | 88.3 ± 13 | 103 ± 2.4 |
| CCCC1CC(=O)N(C(CC)C(N)=O)C1 (centres undefined) [Brivaracetam] | 98 ± 7 | 163 | 97.1 ± 1.8 | 89.3 | 87.83 ± 0.76 | 101 | 106 ± 1.4 | 98.2 ± 12 | 128 ± 11 |
| NCC1(CC(=O)O)CCCCC1 [Gabapentin] | 96.8 ± 7.7 | 119 | 97.8 ± 9.5 | 104 | 88.1 ± 2.5 | 76 | 77.8 ± 0.82 | 88.1 ± 8.3 | 76.9 ± 11 |
| CCC1=C[C@H]2CN3CCc4c([nH]c5ccccc45)[C@@](C(=O)OC)(C2)[C@@H]13 [Catharanthine] | 88.2 ± 14 | 122 | 99.5 ± 13 | 92.1 | 94 ± 2.4 | 124 | 101 ± 2.3 | 85.5 ± 14 | 97 ± 3.2 |
| Cn1cc(C2=C(c3cn(C4CCN(Cc5ccccn5)CC4)c4ccccc34)C(=O)NC2=O)c2ccccc21 | 94 ± 30 | 95.8 | 72.7 ± 44 | 82.3 | 72.1 ± 9.6 | 99.5 | 49 ± 7.5 | 107 ± 18 | 119 ± 5.6 |
| CC1C=CC=CCCC=CC=CC=CC=CC(OC2OC(C)C(O)C(N)C2O)CC2OC(O)(CC(O)C(O)CCC(O)CC(O)CC(O)CC(=O)OC(C)C(C)C1O)CC(O)C2C(=O)O (centres undefined) [Nystatin (Fungicidin)] | 121 ± 47 | 139 | 128 ± 2.6 | 98.5 | 167 ± 21 | 150 | 118 ± 0.94 | 96.5 ± 1.8 | 147 ± 6.6 |
| Cc1c(N)nc(C(CC(N)=O)NCC(N)C(N)=O)nc1C(=O)NC(C(=O)NC(C)C(O)C(C)C(=O)NC(C(=O)NCCc1nc(-c2nc(C(=O)NCCC[S+](C)C)cs2)cs1)C(C)O)C(O[C@@H]1O[C@@H](CO)[C@@H](O)[C@H](O)[C@@H]1O[C@H]1O[C@H](CO)[C@@H](O)[C@H](OC(N)=O)[C@@H]1O)c1cnc[nH]1 (some centres undefined) [Bleomycin Sulfate] | 117 ± 3.2 |  | 61.2 ± 15 | 106 | 39.2 ± 24 | 83.4 | 109 ± 6.6 | 77 ± 1.2 | 100 ± 27 |
| C#CC1(O)C=CC2C3CCC4=CC(=O)CCC4C3CCC21CC (centres undefined) [Gestodene] |  | 149 | 97.4 ± 20 | 122 | 179 ± 25 | 184 | 143.1 ± 1.4 | 106 ± 5 |  |
| CN(C)C(=O)Oc1ccc[n+](C)c1.[Br-] [Pyridostigmine Bromide] | 104 ± 11 | 120 | 103 ± 3.5 | 92.1 | 136 ± 13 | 105 | 72 ± 2.6 | 96.8 ± 6.6 | 101 ± 3.2 |
| Cl.NCCc1c[nH]c2ccc(O)cc12 [Serotonin HCl] | 103 ± 13 | 132 | 99.9 ± 4 | 94.8 | 57.8 ± 1.6 | 109 | 100 ± 9.6 | 137 ± 45 | 163 ± 26 |
| O=c1[nH]c2ccccc2n1CCCN1CCC(n2c(=O)[nH]c3cc(Cl)ccc32)CC1 [Domperidone] | 195 ± 80 | 103 | 113 ± 65 | 84.9 |  |  | 128 ± 5.5 | 83.8 ± 4.6 | 176 ± 9.8 |
| CCC(C(N)=O)N1CCCC1=O (centres undefined) [Levetiracetam] | 141 ± 6.8 | 166 | 116 ± 17 | 98 | 107 ± 14 | 120 | 126 ± 17 | 91.7 ± 10 | 143 ± 4.9 |
| Cc1cc(O)ccc1Cl [Chlorocresol] | 114 ± 41 | 120 | 88.6 ± 17 | 85.9 | 77.6 ± 8.4 | 107 | 87.1 ± 2.5 | 98.6 ± 25 | 91.9 ± 1.3 |
| C[N+]1(C)[C@@H]2C[C@@H](OC(=O)C(CO)c3ccccc3)C[C@H]1[C@@H]1O[C@@H]12.[Br-] (some centres undefined) [Methscopolamine] | 106 ± 8.5 | 128 | 107 ± 9.7 | 93.2 |  | 97.9 | 80.6 ± 12 | 87.7 ± 8 | 138.9 ± 0.7 |

Source: the supplement of paper PMC6992640
